From PubChem BioAssay (NCI)
This is part of a sample that, as a whole, favours compounds with a hit. Of some 79,000 tested, about 15% had one in any assay. Calls of active or inactive are those of the source. No stated cut-off is given here; in the data, active means growth inhibition above about 70%; inactive means the rest.

Columns and labels:
[1] = NCI Yeast Anticancer Drug Screen. Data for the rad52 strain (AID 147);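 further: 0% = growth of vehicle-treated control cultures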; details: S. cerevisiae rad52 mutant growth inhibition, stronger effect = higher value
How it was run: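 Genetically altered yeast (DNA damage repair defect) treated with compound; inhibition calculated relative to vehicle.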

[2] = NCI Yeast Anticancer Drug Screen. Data for the wt1 strain (AID 149);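 further: 0% = growth of vehicle-treated wt1 cultures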; details: S. cerevisiae wt1 strain (SPY 50644) growth inhibition, stronger effect = higher value
How it was run: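 Vehicle-normalised growth inhibition; strain wt1; compound exposure.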

[3] = NCI Yeast Anticancer Drug Screen. Data for the rad50EPP+ strain (AID 151);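 further: 0% = growth of vehicle-treated control cultures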; details: S. cerevisiae rad50 mutant strain, stronger effect = higher value
How it was run: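 Strain rad50EPP+; compound exposure; % growth inhibition vs vehicle.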

[4] = NCI Yeast Anticancer Drug Screen. Data for the mgt1 strain (AID 153); details: S. cerevisiae mgt1 mutant growth inhibition, stronger effect = higher value
How it was run: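 Read-out: yeast growth inhibition vs vehicle control. Strain mgt1, drawn from a panel altered in DNA damage repair or cell cycle control.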

[5] = NCI Yeast Anticancer Drug Screen. Data for the rad50 strain (AID 155);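 further: 0% = growth of vehicle-only cultures of the same strain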; details: S. cerevisiae rad50 strain growth inhibition, stronger effect = higher value
How it was run: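 A DNA repair-deficient yeast mutant serves as the test organism; compound-induced growth inhibition is calculated against vehicle-treated cells.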

[6] = NCI Yeast Anticancer Drug Screen. Data for the mec2-1 strain (AID 157); details: S. cerevisiae mec2-1 strain, stronger effect = higher value
How it was run: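 Cells of the genetically defined mec2-1 yeast strain are incubated with test compound. Inhibition of growth is calculated against vehicle-treated controls.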

[7] = NCI Yeast Anticancer Drug Screen. Data for the sgs1 mgt1 strain (AID 161);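 further: 0% = growth of cultures given vehicle only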; details: S. cerevisiae sgs1 mgt1 strain, stronger effect = higher value
How it was run: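 Read-out: growth inhibition vs vehicle controls. Cells: mutant yeast strain deficient in DNA damage repair.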

[8] = NCI Yeast Anticancer Drug Screen. Data for the CLN2oe strain (AID 163);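 further: 0% = growth of vehicle-only control cultures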; details: S. cerevisiae CLN2oe strain, stronger effect = higher value
How it was run: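 Strain altered in cell-cycle control, incubated with compound; growth compared to solvent-treated controls.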

[9] = NCI Yeast Anticancer Drug Screen. Data for the cln2 rad14 strain (AID 165);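 further: 0% = growth equal to vehicle treated cultures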; details: S. cerevisiae cln2 rad14 strain, stronger effect = higher value
How it was run: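 The screen exposed genetically defined yeast (cln2 rad14) to test compounds and scored growth inhibition relative to vehicle-treated controls.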

[10] = NCI Yeast Anticancer Drug Screen. Data for the bub3 strain (AID 167); details: S. cerevisiae bub3 mutant strain, stronger effect = higher value
How it was run: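 Inhibition values come from growth of compound-treated mutant yeast normalised to vehicle-treated controls.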

[11] = NCI Yeast Anticancer Drug Screen. Data for the wt2 strain (AID 169);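 further: 0% = growth of vehicle-treated yeast cultures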; details: S. cerevisiae wt2 strain growth inhibition, stronger effect = higher value
How it was run: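 Steps: yeast strain treated with compound; growth recorded; inhibition calculated relative to cultures given vehicle alone.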

[12] = NCI Yeast Anticancer Drug Screen. Data for the mlh1 strain (AID 171);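 further: 0% = growth of vehicle-treated control cultures of the same strain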; details: S. cerevisiae mlh1 strain growth inhibition, stronger effect = higher value
How it was run: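 Yeast screen: mutant strain plus compound, growth scored against vehicle control wells.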

[13] = NCI Yeast Anticancer Drug Screen. Data for the sgs1 strain (AID 173);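 further: 0% = growth of vehicle-only control cultures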; details: S. cerevisiae sgs1 mutant, stronger effect = higher value
How it was run: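 Inhibition of yeast growth served as the measure. The mutant strain was treated with each compound, and growth was normalised to cultures receiving vehicle alone.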

[14] = NCI Yeast Anticancer Drug Screen. Data for the mlh1 rad18 strain (AID 175); details: S. cerevisiae mlh1 rad18 strain growth inhibition, stronger effect = higher value
How it was run: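 Compound-treated yeast growth, normalised to vehicle controls. Strain bears defined DNA repair mutations.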

[15] = NCI Yeast Anticancer Drug Screen. Data for the rad18 strain (AID 177); details: S. cerevisiae rad18 mutant growth inhibition, stronger effect = higher value
How it was run: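 Inhibition values reflect reduced yeast growth compared with vehicle-treated controls, using a strain engineered with a DNA damage repair defect.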

[16] = at 5.0 µM (retest, dose inferred, filed as 0.5)
[17] = at 50.0 µM (retest, dose inferred, filed as 5.0)

Measured: growth inhibition

CCCCOc1ccc2nc(C)cc(N=[N+]=[N-])c2c1
active: [1]; at 100.0 µM 86% | [4]; at 100.0 µM 90% | [5]; at 100.0 µM 92% | [6]; at 100.0 µM 79% | [7]; at 50.0 µM 91.2% | [9]; [17] 70% | [10]; at 100.0 µM 87% | [11]; at 100.0 µM 93% | [12]; at 100.0 µM 97% | [13]; at 100.0 µM 96% | [14]; [17] 93% | [14]; at 50.0 µM 74.2% | [15]; at 100.0 µM 96%
inactive: [1]; at 1.2 µM 8% | [1]; at 3.7 µM 9% | [1]; at 11.0 µM 14% | [1]; at 33.0 µM 20% | [2]; at 1.2 µM 11% | [2]; at 3.7 µM 10% | [2]; at 11.0 µM 11% | [2]; at 33.0 µM 15% | [2]; at 100.0 µM 69% | [3]; at 1.2 µM -1% | [3]; at 3.7 µM -3% | [3]; at 11.0 µM 0% | [3]; at 33.0 µM 10% | [3]; at 100.0 µM 45% | [4]; at 1.2 µM 6% | [4]; at 3.7 µM 7% | [4]; at 11.0 µM 12% | [4]; at 33.0 µM 32% | [5]; at 1.2 µM 4% | [5]; at 3.7 µM -4% | [5]; [16] 19% | [5]; at 11.0 µM -1% | [5]; at 33.0 µM 33% | [5]; [17] 49% | [5]; at 50.0 µM 19.7% | [6]; at 1.2 µM 11% | [6]; at 3.7 µM 8% | [6]; [16] 7% | [6]; at 11.0 µM 14% | [6]; at 33.0 µM 28% | [6]; [17] -1% | [6]; at 50.0 µM 23.8% | [7]; [16] 12% | [7]; [17] -13% | [8]; at 1.2 µM 7% | [8]; at 3.7 µM 6% | [8]; at 11.0 µM 12% | [8]; at 33.0 µM 28% | [8]; at 100.0 µM 64% | [9]; [16] 6% | [9]; at 50.0 µM 40.8% | [10]; at 1.2 µM 11% | [10]; at 3.7 µM 9% | [10]; [16] 5% | [10]; at 11.0 µM 12% | [10]; at 33.0 µM 31% | [10]; [17] 33% | [10]; at 50.0 µM 37% | [11]; at 1.2 µM 7% | [11]; at 3.7 µM 6% | [11]; at 11.0 µM 10% | [11]; at 33.0 µM 33% | [12]; at 1.2 µM 7% | [12]; at 3.7 µM 10% | [12]; at 11.0 µM 13% | [12]; at 33.0 µM 38% | [13]; at 1.2 µM 12% | [13]; at 3.7 µM 13% | [13]; at 11.0 µM 15% | [13]; at 33.0 µM 41% | [14]; [16] 8% | [15]; at 1.2 µM 16% | [15]; at 3.7 µM 19% | [15]; at 11.0 µM 23% | [15]; at 33.0 µM 51%
